Experimental findings from PubChem BioAssay AID1240 (Sanford-Burnham Center for Chemical Genomics, 2008) are described below.

The campaign covered roughly 50,000 compounds. About 800 (1.6%) showed an effect of 50% or more. What follows is part of a selection rich in strong results, with near analogues and random picks from the rest.

Sequence of Bcl-2-like protein 10 (Homo sapiens) (Q9HD36 whole entry, looked up): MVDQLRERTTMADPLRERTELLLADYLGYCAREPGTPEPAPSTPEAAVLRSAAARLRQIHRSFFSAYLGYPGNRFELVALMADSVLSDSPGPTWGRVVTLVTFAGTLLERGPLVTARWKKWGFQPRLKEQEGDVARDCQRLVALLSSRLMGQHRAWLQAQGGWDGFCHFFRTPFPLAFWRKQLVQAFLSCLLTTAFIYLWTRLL

The test addresses Bcl-2-like protein 10 (Homo sapiens) (UniProt Q9HD36). Nature of the test: TR3 peptide-Bcl-B binding displacers, biochemical primary FP assay, phenotype converters (AID 1240).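 Further: 0% = Bcl-B with tracer peptide and DMSO and 100% = tracer peptide lacking Bcl-B.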 The conditions noted are these: GST-Bcl-B / FITC-TR3 peptide fluorescence polarization; stronger effect = higher value; compound at 3.75 mg/L. (Polarisation of emitted light reports the rotation of a fluorescent probe.)
On to `O=C(Nc1cccnc1)c1ccc(-c2ccccc2[N+](=O)[O-])o1`, for which the displacement is 48.4%.

In the case of `Cc1cc(NC(=O)c2cc(-c3ccccc3)nc3ccccc23)no1`, the displacement was found to be 3.8%.

As to `NS(=O)(=O)c1ccc(-c2ccc(/C=C3\Sc4ccccc4C3=O)o2)cc1`, the displacement was -71.8%. The same measure for `Cc1n[nH]c(C)c1Sc1ccccc1N=Cc1cc([N+](=O)[O-])ccc1O`: 3.6%; for `Cc1[nH]c(=O)c(C(=O)/C=C/c2ccccc2Cl)c2c1CCCC2`: 11%.

`COc1ccc(/C=C2/SC(=O)N(CC(=O)Nc3ccc(C)c(C)c3)C2=O)cc1OC`: the displacement came out at 67%. `O=C(Nc1cccc(NC(=O)c2ccccc2Cl)c1)c1ccc(-c2ccc(Br)cc2)o1`: the displacement stood at 57.3%. With `CC(C)(C)/C(O)=C/c1nc2cc([N+](=O)[O-])ccc2[nH]c1=O`, the displacement was 0.3%.

`O=C1/C(=C/c2ccc(-c3ccccc3[N+](=O)[O-])o2)SC(=S)N1c1cccc(Cl)c1`: the displacement turned out to be 73.5%.

On to `Cc1cc([N+](=O)[O-])ccc1-c1ccc(C(=O)Nc2ccc(Cl)cn2)o1`, for which the displacement came to 50.1%. The same measure for `O=C(c1ccccc1Cl)N1CCN(c2nc(-c3ccccc3)c3cc(Br)ccc3n2)CC1`: -5.8%.

For the compound `C=CCN1C(=O)/C(=C\c2ccc(-c3ccc(F)c(Cl)c3)o2)SC1=S`, the displacement amounted to 39.4%. The same measure for `C=CCN1C(=O)C(Cc2ccccc2)S/C1=N/N=C/c1ccccc1` (centres undefined): 3%; for `CCOC(=O)C1=C(C)N=c2s/c(=C\c3ccc(O)c(OC)c3)c(=O)n2C1c1cccc(OC)c1` (centres undefined): -2.1%; for `Cc1ccc(S(=O)(=O)/N=C(/NC(=S)N2CCOCC2)c2ccccc2)cc1`: -5.4%. The same measure for `CCN1C(=O)/C(=C\c2ccc(O)c(OC)c2)SC1=S`: -3.9%; for `COc1ccc(/C=C/C(=O)c2cccc([N+](=O)[O-])c2)cc1`: 14.9%. The same measure for `c1ccc(C2=C(c3ccccc3)N3CCN=C3S2)cc1`: 6.4%. On to `CC1CCCCN1C(=O)c1cc2nc(-c3cccs3)cc(C(F)(F)F)n2n1` (centres undefined), for which the displacement is 18.3%. The same measure for `CCOc1cccc(C(=O)Nc2ccc(-c3nc4cc(Cl)ccc4o3)cc2)c1`: 81.3%. The same measure for `Cc1cccc(N2CCN(C(=O)Nc3ccc(Cl)c(Cl)c3)CC2)c1C`: -0.9%. The same measure for `CCOC(=O)C1=C(C)N=c2s/c(=C\c3cccc([N+](=O)[O-])c3)c(=O)n2C1c1ccccc1F` (centres undefined): 138%; for `O=C(CCN1C(=O)/C(=C/c2ccc(F)cc2)SC1=S)Nc1cc([N+](=O)[O-])ccc1O`: 25.6%; for `CC1=C/C(=N/OS(=O)(=O)c2ccccc2)C=CC1=O`: 28.6%.

Turning to `CCOc1cc(/C=C2/SC(=S)N(C)C2=O)ccc1OS(=O)(=O)c1ccc(C)cc1`, the displacement was -1.9%. As for `CCC1=NN2C(=N)/C(=C/c3ccc(F)cc3)C(=O)N=C2S1`, the displacement was 7.5%. The same measure for `Cc1ccsc1/C=C(/C#N)c1nc(-c2ccc(Cl)cc2)cs1`: 81.1%. As for `COc1ccc(OC)c(/C=C2/SC(=S)N(c3ccccc3OC)C2=O)c1`, the displacement amounted to -0.9%. The same measure for `O=C(Nc1ccc(NC(=O)c2cccc(Br)c2)cc1)c1ccccc1`: 0%; for `CCOc1ccc(N(CC(=O)Nc2ccccc2OCC)S(=O)(=O)c2ccc(SC)cc2)cc1`: 15.2%; for `CN(C)/C=C/C=C1C(=O)OC(C)(C)OC1=O`: 0.3%.

For the compound `COC(=O)c1sc2nc(-c3ccccc3)nc(N3CCOCC3)c2c1C`, the displacement was 47.3%.

Consider `COc1ccccc1NC(=O)c1ccc(Br)o1`, for which the displacement came out at 1%.

As for `O=C(CC1Nc2ccccc2NC1=O)Nc1ccc(Br)cc1` (centres undefined), the displacement was -5.1%. `COc1cc(-c2csc(N)n2)ccc1O`: the displacement is 15.6%. Regarding `O=C(CCN1C(=O)/C(=C/c2ccc(Cl)cc2)SC1=S)Nc1nccs1`, the displacement is 14.9%. The same measure for `Cc1cccc(-c2noc(-c3cccc([N+](=O)[O-])c3C)n2)c1`: 78.9%; for `COc1ccc(/C=C2\NC(=S)N(c3ccccc3)C2=O)cc1OC`: 41.7%. The same measure for `CCOC(=O)N1CCN(C(=O)Nc2ccc3nc4c5ccccc5c5ccccc5c4nc3c2)CC1`: 22.4%; for `Cc1c(C=O)c(=O)oc2c3c4c(cc12)CCCN4CCC3`: 148%. The same measure for `FC(F)(F)c1cc(/C=C/c2ccccc2)no1`: 7.7%; for `O=S(=O)(c1ccc2ccccc2c1)N1CCC(Cc2ccccc2)CC1`: -21.4%.

On to `CCOC(=O)C1=C(O)/C(=C\c2ccc(OC)cc2)N=C1C`, for which the displacement was 4.4%. The same measure for `COC(=O)C1=C(C)N=c2s/c(=C\c3ccc(Cl)cc3)c(=O)n2C1c1ccc(OC)c(OC)c1` (centres undefined): 9.9%; for `O=C1N/C(=N\N=C\c2ccccc2F)SC1Cc1ccccc1[N+](=O)[O-]` (centres undefined): 7.3%; for `N#C/C(=C\c1ccc(-c2cccc(C(F)(F)F)c2)o1)c1ccc(Cl)cc1`: -15.3%. The same measure for `C=CCN1C(=O)/C(=C\c2cc(C)n(-c3ccc([N+](=O)[O-])cc3)c2C)SC1=S`: 14.9%; for `COc1ccc2c(c1)C1C=CCC1C(c1cccc([N+](=O)[O-])c1)N2` (centres undefined): -2.3%; for `CSc1nc2sc3c(c2c(=O)[nH]1)CCN(Cc1ccccc1)C3`: 81%. Regarding `COC(=O)C1=C(C)N(c2ccc(Br)cc2)/C(=C\c2ccc(OCC(=O)Nc3ccccc3OC)cc2)C1=O`, the displacement amounted to 20.3%. For the compound `COc1ccc(C(=O)N2CCN(Cc3ccccc3C)CC2)cc1OC`, the displacement came to -1%. Regarding `CC1CC(C)CN(S(=O)(=O)c2ccc(F)cc2)C1` (centres undefined), the displacement is -9%.

With `COc1cc([N+](=O)[O-])ccc1-c1ccc(/C=C2/C(=N)N3N=C(C(C)C)SC3=NC2=O)o1`, the displacement was 77%. The same measure for `COc1ccc2c(c1OC)C(=O)OC2Nc1cccc(F)c1` (centres undefined): -0.4%. The same measure for `COc1ccc(C2=C/C(=C/c3ccc(OC)c(Br)c3)C(=O)O2)cc1`: 11%; for `CCC(=O)/C(C)=C(\NC(=O)c1ccccc1)c1ccccc1`: -4.8%; for `CCc1ccccc1NC(=O)c1c(NC(=O)c2ccccc2Cl)sc2c1CCC2`: 61.2%. The same measure for `CCN(CC)c1ccc(/C=C2\SC(=S)N(CCc3ccccc3)C2=O)cc1`: 86%; for `CCC(=O)Nc1ccc2oc(-c3ccccc3Br)nc2c1`: 8.7%.

For `CN(C)/C=C1\N=C(c2cccc(Br)c2)OC1=O`, the displacement was 0.8%. The same measure for `C[N+]1=C(CC(=O)Nc2ccccc2Cl)c2ccccc2CC1(C)C`: 1.4%; for `O=C(NCc1ccccn1)C(=O)Nc1ccccc1F`: -20.9%. Consider `CCOC(=O)c1sc(NC(=O)c2ccc(Cl)cc2Cl)nc1C`, for which the displacement is 17%.

As for `Cc1ccc(-c2nc(N/N=C/c3cccc(F)c3)c3ccccc3n2)cc1`, the displacement amounted to 5%. Take `CC(=O)c1c(C(=O)O)cccc1C(=O)O`: the displacement was found to be 4.4%.

For `CCOCCOC(=O)C1=C(C)NC2=C(C(=O)CC(C)(C)C2)C1c1cccc(Cl)c1Cl` (centres undefined), the displacement worked out at 3.1%. The same measure for `CCN(CC)S(=O)(=O)c1ccc(NC(=O)c2ccco2)cc1`: -5.1%; for `CC1CCN(C(=O)CN(c2cccc([N+](=O)[O-])c2)S(=O)(=O)c2ccccc2)CC1`: 3.3%; for `Cc1ccc2nc(-c3ccc(O)cc3)sc2c1`: 12.7%.
